WT yeast gro inh: growth inhibition of WT strain, primary screen, mitochondrial fusion inhibitor project, WT and mutant strains, chemical genetic. inhibition, % at 10 µM. AID 1362, 2008. mitochondrial fusion phenotypic screen. 2.1% of 190,000 active; in the data active means inhibition above about 58%; tested in S. cerevisiae
Lmaj promast: Leishmania major promastigote growth inhibition, primary screen; Leishmania major promastigotes, resazurin fluorescence viability; inhibition, % at 10 µM; 9% of 200,000 active; in the data active means inhibition above about 50%;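 further: promastigotes grown with compound for 44 hours at 28 °C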
RAM inhibit: inhibitors of the yeast RAM network, primary screen, dse1pr::URA3 reporter, 5-FOA selection | S. cerevisiae dse1pr::URA3 reporter, 5-FOA growth OD615, 2 d; analog-sensitive cbk1-as2 kinase mutant strain | inhibition, % at 50 µM | 1.8% of 190,000 active | AID 868, 2007;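 active means inhibition above a set limit, 3 SD over mean compound inhibition, cut at about 8.4% in these data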;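 further: inhibition rescues growth on 5-FOA so higher OD means more RAM inhibition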
CHOP inhibitor: inhibitors of CHOP promoter induction, primary screen, cell-based, unfolded protein response, luciferase reporter. CHO-K1 CHOP-promoter luciferase, tunicamycin-induced, 15-18 h. inhibition, % at 10 µM. 3.8% of 220,000 active;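 active means compounds that reduced the stress-induced luciferase reporter signal by more than about 70% of percent inhibition, limit read from the data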
Hits are given with their value; - = inactive; . = not tested or not shown. An excerpt weighted towards active compounds, which were near 13% of everything screened.

SMILES	WT yeast gro inh	Lmaj promast	RAM inhibit	CHOP inhibitor
CCOC(=O)C1=C(N)Oc2cc(O)ccc2C1c1ccc([N+](=O)[O-])cc1 (centres undefined)	-	-	-	94
Nc1nonc1C(=O)NCCNCc1c(OCc2ccccc2F)ccc2ccccc12	-	-	-	73
COc1ccc(-n2nc(C(C)=O)c(=O)[nH]c2=O)cc1	-	-	-	-
CC(Sc1nc(N(C)C)nc(N2CCOCC2)n1)C(=O)Nc1ccccc1 (centres undefined)	-	62.7	-	-
CC(C)CN(C)Cc1c(C(=O)N2CCc3ccccc3C2)nc2ccc(Cl)cn12	-	-	-	-
O=C(N/N=C/c1cccc(Oc2ccccc2)c1)c1ccccc1Br	-	95.5	-	84.1
O=c1[nH]c(SCc2ccccc2)nc2c1cnn2-c1ccc(F)cc1	-	-	-	-
O=C(CN1CC[n+]2c(-c3cccs3)csc21)c1ccc(-c2ccccc2)cc1	68.9	-	-	-
Cc1ccccc1NCCNc1ccccc1C	-	-	-	-
CC1(C)CC2CC(C)(CN2C(=O)c2cc(-c3ccccc3O)on2)C1 (centres undefined)	63	-	-	76
CCN1CCN(c2cc(C)c3cc(NC(=O)c4ccc(OC)c(OC)c4)ccc3n2)CC1	-	55	-	-
COC(=O)c1ccccc1NC(=O)N1CCN(C/C=C/c2ccccc2)CC1	-	-	-	-
COc1ccc(OC)c(NC(=S)N(CCc2c(C)[nH]c3ccccc23)Cc2cccs2)c1	-	-	-	-
Cc1ccc(C(=O)N[C@H](C(=O)OCC(=O)Nc2cccc(S(N)(=O)=O)c2)C(C)C)cc1	.	.	.	-
Cc1ccc(CN2CCN(C3CCCC3)C(CCO)C2)s1 (centres undefined)	-	-	-	-
Cc1cc(NC(c2ccc(Cl)cc2)c2ccc3cccnc3c2O)no1 (centres undefined)	-	100	-	80
Cc1ccc(-c2csc3nc4c5ccccc5c(NCCCN5CCOCC5)nn4c(=O)c23)cc1	75	101	-	-
O=C(CSc1nc2c(cnn2-c2ccccc2)c(=O)[nH]1)c1ccc(Cl)cc1	-	-	-	92
CCOC(=O)c1cnc2ccc(OCC)cc2c1N1CCN(c2ccccc2)CC1	74	-	-	-
N#Cc1ccsc1NC(=O)CN1CCCCCC1	-	59	-	-
CN(C)c1nc(NCc2ccccc2)nc(N/N=C/c2cccc(Br)c2)n1	-	52	-	-
Cn1nccc1C(=O)NC(=S)Nc1sc2c(c1C#N)CCCCC2	-	-	-	91
CC1=CC=CC2=NC(=O)CC(C)(C(=O)N(CC(=O)NC3CCCC3)c3ccccc3C)N12 (centres undefined)	-	80	-	-
C=C(C)C1CC=C(C)/C(=N/NC(=O)CNc2ccc(C)cc2C)C1 (centres undefined)	-	-	-	-
Oc1ccc(/C=N/NC(=S)Nc2cccnc2)c(O)c1	-	84	-	-
SMILES	WT yeast gro inh	Lmaj promast	RAM inhibit	CHOP inhibitor
Cc1ccc(C)c(OCCCCn2cnc3ccccc3c2=O)c1	-	-	-	-
O=C(COC(=O)c1ccc(-c2ccc([N+](=O)[O-])cc2)o1)NC(=O)NC1CCCCC1	-	-	-	-
Cn1cnc(S(=O)(=O)Nc2ccc(OC(F)F)cc2)c1	.	.	.	-
O=S1(=O)C[C@H]2NC(=S)N(c3ccccc3)[C@H]2C1	-	-	-	-
COc1ccc2cc(C(=O)C3CCCN(Cc4cnc(C)s4)C3)ccc2c1 (centres undefined)	-	79	-	-
Cc1ccccc1/C=C\c1nc2ccccc2c(=O)[nH]1	-	-	-	84
CCC[N+](CC#Cc1ccccc1)(CCC)CC(=O)c1ccc(Cl)cc1	-	100	-	-
Fc1ccc(COc2cccc(CNCc3ccncc3)c2)cc1	-	96	-	-
O=C(N/N=C1\CCc2ccccc21)c1ccccc1O	-	-	-	-
Cc1ccc(N2CCN(c3ccc(NCc4nc5ccccc5n4C)cc3)CC2)cc1	-	-	-	-
CCC(C)c1ccc(NC(=S)NCCn2cc(Cl)cn2)cc1 (centres undefined)	-	-	-	-
Cc1nn(C)c(Cl)c1CN1CCCC(CO)(Cc2cccc(Cl)c2)C1 (centres undefined)	.	86.4	-	-
COCCn1c(=O)[nH]c(=O)c2c(C(F)(F)F)cc(-c3cccs3)nc21	-	-	-	-
COc1ccc(NC(=S)N(Cc2ccccn2)Cc2ccccc2Cl)cc1	75	-	-	-
Oc1cccc(Nc2nc(NCC3CCCO3)c3ccccc3n2)c1 (centres undefined)	-	100	-	-
CCOC(=O)c1ccc(NC(=O)c2ccc(CN3CCOCC3)cc2)cc1	-	84	-	.
COc1ccc(CN2CCC(N3CCC(C(=O)N4CCOCC4)CC3)CC2)c(F)c1	-	78.0	-	-
Cc1cc(C(=O)OCc2nnc(-c3ccccc3)o2)c(C)n1-c1ccccc1	-	-	-	-
CCn1c(=O)c(=O)[nH]c2cc(C(=O)NCC3CCCCC3)ccc21	-	68	-	-
O=C(CN1CCN(S(=O)(=O)c2ccccc2F)CC1)Nc1ccccc1C(=O)c1ccccc1	-	-	10.5	-
C=CCc1cc(Cl)ccc1OCCOCCNCCOC	-	99	-	-
COc1cc(/C=C2\C(=O)ON=C2c2ccccc2)cc(OC)c1OC	-	-	-	-
C(=N\n1cnnc1)/c1cn(Cc2ccccc2)c2ccccc12	-	-	-	-
C/C(=N\Nc1cccc2cccnc12)c1ccc(C)cc1	74	-	-	-
O=C(CNc1ccc(F)cc1)c1ccccc1	-	83	-	-
SMILES	WT yeast gro inh	Lmaj promast	RAM inhibit	CHOP inhibitor
O=C(c1ccc(Cn2c(=S)[nH]c3ccc(N4CCOCC4)cc3c2=O)cc1)N1CCN(c2ccc(F)cc2)CC1	-	96	-	-
COc1ccccc1C(=O)/C=C/c1ccc(N2CCCCC2)c([N+](=O)[O-])c1	-	98	9.7	-
CC1=C(C(=O)Nc2ccccc2)C(c2ccc(C)o2)n2c(s/c(=C\c3ccco3)c2=O)=N1 (centres undefined)	-	84	-	-
COc1ccc(CCNc2nc(-c3ccco3)cc(C(F)(F)F)n2)cc1OC	-	-	10	-
C/C(CC(=O)NC1CCCCC1)=N\NC(=O)Cc1ccc(-c2ccccc2)cc1	-	-	-	-
COc1cc(/C=C2\SC(=O)N(Cc3ccc(Cl)cc3)C2=O)cc([N+](=O)[O-])c1O	-	-	-	106.5
N#Cc1ccc(-c2ccc(OCC(=O)NCC(=O)Nc3ccc(F)c(F)c3F)cc2)cc1	-	58	-	-
COc1ccc(-n2cc(CN3CCC(OC)CC3)c(-c3cccc(F)c3)n2)cc1	-	-	-	-
Cc1ccn2c(NC(C)(C)C)c(-c3cccs3)nc2c1	-	-	-	-
Cc1noc(C)c1S(=O)(=O)N(CCc1ccccc1)Cc1ccccc1	70	-	-	-
c1ccc(Nc2nc(NCC3CCCO3)c3ccccc3n2)cc1 (centres undefined)	-	99	-	-
COc1ccccc1NC(=O)Cn1nnc(-c2ccccc2NC(=O)c2cnccn2)n1	-	-	-	90
O=C(Nc1c2c(nc3ccccc13)CCCC2)c1cccc([N+](=O)[O-])c1	-	-	-	-

Assay outcomes as filed in PubChem BioAssay.
